Screening results: PubChem, National Center for Advancing Translational Sciences (NCATS)
JMJD2A Tudor – inhibitors of human JMJD2A Tudor domain. O75164. AlphaScreen JMJD2A-Tudor / H3K4me3 peptide binding. Potency, µM (doses to about 114 µM), for inactives: top-dose activity change, negative = inhibition, usual class: inhibitors. 390,000 tested, 4.4% active. AID 504339; note: % is set by controls: 0 for no effect and ±100 for the full control effect; nearly all actives have a fitted effect of over 50% in size
PLK1 PBD block – blocks phosphopeptide binding to human PLK1 polo-box domain. Potency, µM, for inactives: max response, negative = inhibition, most hits filed as inhibitors. Plk1 PBD binding of FITC phosphopeptide, fluorescence polarization. AID 720504. 360,000 tested, 2.8% active; note: series mostly up to about 57 µM; % is set by controls: 0 for no effect and ±100 for the full control effect; nearly all actives have a fitted effect of over 65% in size
G9a block – G9a (human) methyltransferase inhibition; Q96KQ7; Potency, µM (series often up to 102 µM), without a hit: at the top dose activity, negative = inhibition, most hits filed as inhibitors; AID 504332; 350,000 tested, 8.8% active; G9a H3K9 monomethylation, AlphaScreen, 2 h; note: % is set by controls: 0 for no effect and ±100 for the full control effect; nearly all actives have a fitted effect of over 75% in size
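Compounds were preincubated with 20 nM G9a for 15 min, after which biotinylated H3K9 peptide (500 nM) and SAM (20 uM) started a 2 h room-temperature reaction. Monomethylated product was quantified by antibody-based AlphaScreen chemiluminescence.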
Sfp PPTase inh – blocks B. subtilis Sfp PPTase activity | Q9F4F7 | Biochemical Sfp PPTase activity, qHTS | Potency, µM, for inactives: largest response in the series, negative = inhibition, actives largely listed as inhibitors | 310,000 tested, 3.5% active | AID 1490;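 note: the enzyme is Sfp with the accession as filed and its product quenches rhodamine fluorescence; 0% = enzyme reaction without inhibitor and -100% = no enzyme wells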
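With Hepes-Na pH 7.6 buffer containing 10 mM MgCl2, Sfp (15 nM) modified BHQ-2-YbbR (12.5 uM) using rhodamine-CoA (5 uM). Two reads 30 minutes apart at 525/598 nm yielded each well's rate.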
BAZ2B block – inhibitors of human BAZ2B bromodomain; Q9UIF8; AlphaScreen BAZ2B-H3K14Ac peptide displacement; Potency, µM (series often up to 114 µM), inactives show at the highest dose activity change, negative = inhibition, usual class: inhibitors; 360,000 tested, 4.4% active; note: % is set by controls: 0 for no effect and ±100 for the full control effect; nearly all actives have a fitted effect of over 60% in size
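In this displacement format the biotinylated H3(5-23) peptide acetylated at Lys14 serves as ligand at 50 nM, with BAZ2B at 50 nM in PBS pH 7.4 containing 0.01% Tween-20. Donor and acceptor beads are 10 ug/mL final.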
HP1b chromo inh – inhibitors of HP1-beta chromodomain binding to methylated histone tails; P83916; Potency, µM (top dose mostly 114 µM), inactives show top-dose activity change, negative = inhibition, usual class: inhibitors; AlphaScreen HP1-beta / biotin-H3K9me3 peptide binding; 390,000 tested, 0.56% active; AID 540317; note: nearly all actives have a fitted effect of over 70% in size
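AlphaScreen: HP1-beta (50 nM) preformed 30 min with biotin-H3(1-18)K9me3 peptide (50 nM) in PBS pH 7.4, 0.01% Tween-20. Compound added for 30 min at RT, then streptavidin donor/nickel chelate acceptor beads (10 ug/mL) for 30 min.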
* hit, by the source's call; ? = inconclusive; nt = not tested or not shown; [ ] = dose if it differs, or a comment. Hits are enriched below; roughly 12% of the tested compounds scored in any of these assays. Calls come from the whole dose curve; as a rule, active = well fitted curve in the direction sought with a large enough effect; inconclusive = small, poorly fitted or top-dose-only effect, or another doubt; inactive = no such curve, though single readings can be large; an effect the other way counts as inactive or inconclusive. Potency is the fitted concentration of half-maximal effect.

SMILES	JMJD2A Tudor	PLK1 PBD block	G9a block	Sfp PPTase inh	BAZ2B block	HP1b chromo inh
S=C(Nc1ccc(Cl)cc1)N(CCCN1CCOCC1)Cc1ccco1	-18%	-12%	-10%[59 µM]	7%	-21%	-3%
Cc1ccc(CNC(=O)c2ccc(N3CCCC3)c(NC(=O)Nc3ccc(C)cc3)c2)cc1	-25%	nt	16%[59 µM]	nt	-2%	24%
O=[N+]([O-])c1cc([N+](=O)[O-])c(Oc2c(F)cccc2F)cc1NN1CCCCC1	?	-1%	-48%	19%	?	?
CC(C)C(C(=O)NCC1CCCO1)N(C(=O)CNS(=O)(=O)c1ccccc1)C1CCCCC1 (centres undefined)	-4%	1%	10%	16%	0%	-14%
O=C(NNC(=O)c1cccnc1SCc1cccc([N+](=O)[O-])c1)c1cccnc1	8%	-2%	35µM*	2%	-1%	50%
CSc1n[nH]c2nc3c(c(=O)n12)C1(CCCC1)Cc1ccccc1-3	1%	?	-35%[59 µM]	17%	-3%	35%
COc1ccc(C(=O)Nn2c(CCC(=O)O)ccc2-c2ccc(C)cc2)cc1OC	50µM*	21µM*	-30%	3%	-25%	-19%
Cc1ccc(S(=O)(=O)c2nc(-c3ccco3)oc2SC(C)C)cc1	-16%	-22%	45µM*	-2%	-14%	14%
COC(=O)c1ccc(CNC(=O)COC(=O)c2cc(Cl)ccc2O)cc1	3%	0%	nt	nt	nt	25%
CN(C)c1nc(C(=O)O)nc(N2CCOCC2)n1	32µM*	-2%	?	7%	-28%	0%
CNC(=S)N(C)/N=C1/C(=O)N(Cc2c(Cl)cccc2Cl)c2ccccc21	5µM*	-1%	-20%[12.7 µM]	nt	25µM*	-49%
